These results are taken from PubChem BioAssay (Tox21).

A short description of test [1]: qHTS assay to identify small molecule agonists of the sonic hedgehog signaling (Shh) pathway (AID 1259368).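 Further: NIH/3T3-derived 3T3Gli1-Luc cells carrying a stable Gli1-driven firefly luciferase reporter; series mostly up to about 92 µM; nearly all actives have a fitted effect of over 15% in size.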 An outline of the steps: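 Hedgehog pathway agonism scored by increased firefly luciferase luminescence in 3T3Gli1-Luc cells treated 24 hr at 37 C; detection used a 30 min room-temperature reagent incubation.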
The nature of test [2]: qHTS assay to identify small molecule antagonists of the sonic hedgehog signaling (Shh) pathway (AID 1259369). Further: nearly all actives have a fitted effect of over 45% in size. Further: potency means the concentration at half of the fitted maximal effect. In a few lines:
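NIH/3T3 stable Gli1-Luc clone, 2,000 cells/well, 4hr settle; cpd + conditioned medium 24hr; Luc reagent 30min RT; luminescence.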
Background: qHTS replaces the single test concentration by a dilution series.

The target in test [3] is Estrogen receptor beta (Homo sapiens) (UniProt Q92731). The experiment in a line: qHTS assay to identify small molecule agonists of the estrogen receptor beta (ER-beta) signaling pathway (AID 1259377; active means well fitted activation curve with a large enough effect in the signal ratio in the repeat runs, not every such curve was filed as active; the % refers to the signal ratio). An outline of the steps: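 Beta-lactamase reporter readout: fluorescence of LiveBLAzer B/G FRET substrate after 2 h at room temperature, following 16 h compound treatment of ER-beta-UAS-bla HEK293T cells at 37C in 2% charcoal-stripped FBS medium.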
Estrogen receptor beta (Homo sapiens), sequence (Q92731 whole entry, looked up): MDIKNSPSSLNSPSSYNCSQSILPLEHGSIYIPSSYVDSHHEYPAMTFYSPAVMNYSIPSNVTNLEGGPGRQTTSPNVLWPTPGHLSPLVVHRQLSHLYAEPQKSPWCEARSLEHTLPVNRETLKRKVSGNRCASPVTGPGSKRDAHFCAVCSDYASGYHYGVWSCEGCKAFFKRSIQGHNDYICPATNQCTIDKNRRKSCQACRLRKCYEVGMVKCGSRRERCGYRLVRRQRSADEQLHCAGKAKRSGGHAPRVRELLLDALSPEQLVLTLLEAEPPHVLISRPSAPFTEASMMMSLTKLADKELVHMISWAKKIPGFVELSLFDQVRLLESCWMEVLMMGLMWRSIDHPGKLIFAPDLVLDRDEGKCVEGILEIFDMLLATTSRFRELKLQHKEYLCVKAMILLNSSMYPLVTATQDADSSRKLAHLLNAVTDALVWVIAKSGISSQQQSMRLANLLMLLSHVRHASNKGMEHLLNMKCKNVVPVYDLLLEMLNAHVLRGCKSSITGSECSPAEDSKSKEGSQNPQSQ

For test [4] the target is unchanged. The experiment in a line: qHTS assay to identify small molecule antagonists of the estrogen receptor beta (ER-beta) signaling pathway (AID 1259378; active means well fitted inhibition curve with a large enough effect in the signal ratio in the repeat runs, not every such curve was filed as active; the % refers to the signal ratio). An outline of the steps:
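ER-beta-UAS-bla HEK293T cells in 2% charcoal-stripped FBS medium treated with compound plus 1nM final 17-beta-estradiol for 16 hr at 37C. Beta-lactamase reporter read by FRET substrate fluorescence after 2 hours at room temperature.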

Test [5] is described as follows: qHTS assay to identify small molecule agonists of the androgen receptor (AR) signaling pathway in the presence of an antagonist - cell viability counter screen (AID 1259379; active means well fitted curve in the direction sought with a large enough effect in the repeat runs; an effect the other way counts as inactive or inconclusive;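 further: MDA-kb2 human breast cancer cells carrying an MMTV luciferase reporter; series mostly up to about 92 µM; nearly all actives have a fitted effect of over 25% in size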). In a few lines: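 MDA-kb2 viability measured by CellTiter-Fluor fluorescence in the same wells as the luciferase signal; nilutamide 3.0uM final; 15-point compound titration; 16 hr at 37C.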

Test [6] can be described thus: qHTS assay to identify small molecule agonists of the estrogen receptor beta (ER-beta) signaling pathway - cell viability counter screen (AID 1259380; active means well fitted curve in the direction sought with a large enough effect in the repeat runs; an effect the other way counts as inactive or inconclusive; further: nearly all actives have a fitted effect of over 30% in size). In a few lines: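 Measured: luminescence from CellTiter-Glo after 30 min at room temperature, added to wells already read for the LiveBLAzer FRET reporter (2 hr substrate); ER-beta-UAS-bla HEK293T cells had 16 hr compound treatment at 37C, 5% CO2.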

The target in test [7] is Androgen receptor (Homo sapiens) (UniProt P10275). The experiment in a line: qHTS assay to identify small molecule agonists of the androgen receptor (AR) signaling pathway in the presence of an antagonist (AID 1259381). Further: nearly all actives have a fitted effect of over 15% in size. An outline of the steps:
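Luminescent ONE-Glo read, 30min at room temperature, follows 16hr compound exposure (15 concentrations) of MDA-kb2 cells at 37C, 0% CO2, with nilutamide added at 3.0uM final.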

Test [8] can be described thus: qHTS assay to identify small molecule antagonists of the estrogen receptor beta (ER-beta) signaling pathway - cell viability counter screen (AID 1259382; active means well fitted curve in the direction sought with a large enough effect in the repeat runs; an effect the other way counts as inactive or inconclusive; further: series mostly up to about 92 µM; nearly all actives have a fitted effect of over 55% in size). In a few lines:
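Readout: luminescence, CellTiter-Glo, same wells as bla assay. System: ER-beta-UAS-bla GripTite HEK293T, 2% charcoal-stripped FBS. Exposure: compounds plus 1nM 17-beta-estradiol, 16 hr, 37C.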

Test [9] has as its target Estrogen receptor (Homo sapiens) (UniProt P03372). The experiment in a line: qHTS assay to identify small molecule agonists of the estrogen receptor alpha (ER-alpha) signaling pathway in the presence of an antagonist (AID 1259383). Further: top concentration of the series differs between compounds; nearly all actives have a fitted effect of over 15% in size. An outline of the steps: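 Quantitative HTS confirmation: compounds titrated at 15 concentrations onto estrogen-deprived VM7Luc4E2 cells carrying a four-ERE luciferase construct, with ICI-182,780 present at 10.0nM final. Signal is luminescence after 22hr exposure.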

A short description of test [10]: qHTS assay to identify small molecule agonists or antagonists of the thyroid stimulating hormone receptor (TSHR) signaling pathway - wild type cell line counter screen (AID 1259384). In a few lines:
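Wild-type Hek293 cells, 800/well, 18 h at 37C, then compound with Ro20-1724 for 30 min RT. cAMP by HTRF (cAMP-d2/anti-cAMP cryptate), 1 h RT, fluorescence read. 15 concentrations, triplicates.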

Values without a mark were called inactive. Results filed as inconclusive are left out. Calls of active or inactive are those of the source. Unless noted, the call rests on the fitted dose curve.
On the % scale 0 is the no-effect control and ±100 the full control effect.

Androgen receptor (Homo sapiens), sequence (P10275 whole entry, looked up): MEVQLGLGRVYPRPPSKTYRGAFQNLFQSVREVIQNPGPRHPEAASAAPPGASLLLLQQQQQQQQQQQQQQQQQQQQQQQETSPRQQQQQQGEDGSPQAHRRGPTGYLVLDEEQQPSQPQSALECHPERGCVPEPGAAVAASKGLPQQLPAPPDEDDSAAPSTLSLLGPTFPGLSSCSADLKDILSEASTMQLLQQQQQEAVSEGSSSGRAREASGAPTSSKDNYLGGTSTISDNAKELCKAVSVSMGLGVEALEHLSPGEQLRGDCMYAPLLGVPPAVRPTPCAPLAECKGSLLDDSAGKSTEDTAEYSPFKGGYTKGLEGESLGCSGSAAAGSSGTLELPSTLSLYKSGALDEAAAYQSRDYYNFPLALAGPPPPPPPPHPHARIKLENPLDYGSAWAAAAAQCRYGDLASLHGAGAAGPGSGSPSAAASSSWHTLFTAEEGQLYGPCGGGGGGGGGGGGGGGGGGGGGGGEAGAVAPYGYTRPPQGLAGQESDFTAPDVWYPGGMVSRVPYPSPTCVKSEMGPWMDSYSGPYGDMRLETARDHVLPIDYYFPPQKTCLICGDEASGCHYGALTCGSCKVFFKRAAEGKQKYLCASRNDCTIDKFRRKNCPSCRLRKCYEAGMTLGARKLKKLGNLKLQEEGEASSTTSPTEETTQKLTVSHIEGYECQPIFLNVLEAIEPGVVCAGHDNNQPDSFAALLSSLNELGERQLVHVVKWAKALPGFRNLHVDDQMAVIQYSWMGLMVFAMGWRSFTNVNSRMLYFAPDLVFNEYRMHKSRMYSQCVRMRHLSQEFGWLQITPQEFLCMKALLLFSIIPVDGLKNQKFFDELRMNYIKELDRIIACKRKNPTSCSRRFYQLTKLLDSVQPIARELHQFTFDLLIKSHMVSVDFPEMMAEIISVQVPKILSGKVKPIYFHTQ
Estrogen receptor (Homo sapiens), sequence (P03372 whole entry, looked up): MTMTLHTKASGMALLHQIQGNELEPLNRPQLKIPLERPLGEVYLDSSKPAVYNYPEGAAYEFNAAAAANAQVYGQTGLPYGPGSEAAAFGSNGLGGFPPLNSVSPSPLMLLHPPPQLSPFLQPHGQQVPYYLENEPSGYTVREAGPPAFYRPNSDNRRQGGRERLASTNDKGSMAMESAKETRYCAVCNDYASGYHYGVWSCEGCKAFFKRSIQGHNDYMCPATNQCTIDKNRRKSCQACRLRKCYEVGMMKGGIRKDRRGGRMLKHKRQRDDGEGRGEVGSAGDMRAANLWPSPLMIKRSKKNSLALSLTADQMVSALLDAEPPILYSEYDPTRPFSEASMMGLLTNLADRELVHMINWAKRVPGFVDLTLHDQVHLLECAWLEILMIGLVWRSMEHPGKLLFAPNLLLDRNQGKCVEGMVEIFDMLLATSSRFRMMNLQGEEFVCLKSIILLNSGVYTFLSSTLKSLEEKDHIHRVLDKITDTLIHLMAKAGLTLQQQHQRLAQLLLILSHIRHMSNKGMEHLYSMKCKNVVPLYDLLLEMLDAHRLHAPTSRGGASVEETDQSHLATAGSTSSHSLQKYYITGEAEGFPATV

`OCCN1C[C@H](O)[C@@H](O)[C@H](O)[C@H]1CO`: the Potency entry in test [1], in [2], in test [4], in test [5], in test [6] and in [7] was “inactive” throughout. Further, the Potency entry in test [8] and in test [9] was “inactive” each time. Besides, the compound was classed as inactive in test [3] and in test [10].

As to `CC(C)(O)c1ccccc1`, the Potency result in test [1], in test [2], in test [4], in test [5], in test [6] and in test [8] was “inactive” each time. In test [9], the Potency entry is “inactive”. Moreover, in test [3], the outcome was inactive.

As to `COCCOC(=O)CC#N`, the Potency result in [1], in test [2], in test [4], in test [5], in test [6] and in [8] was “inactive” throughout. The Potency result in test [9] is “inactive”. The compound was called inactive in [3] and in test [10].

`CC(O)CN(CCCN(C)C)CCCN(C)C` (configuration not stated): the Potency result in test [1], in test [2], in test [4], in [5], in [6] and in test [8] was “inactive” throughout. Moreover, the call in [3] was inactive.

Turning to `COC(=O)CCCC(=O)O`, the Potency result in test [1], in test [2], in test [4], in test [5], in test [6] and in test [8] was “inactive” throughout. Also, the Potency result in [9] is “inactive”. Moreover, the compound was classed as inactive in [3] and in test [10].

Turning to `O=S(=O)(O)c1ccccc1O`, the Potency entry in [1], in test [2], in test [4], in test [5], in test [6] and in test [7] was “inactive” throughout. Besides, the Potency entry in test [8] and in [9] was “inactive” throughout. The outcome in test [3] and in [10] was inactive.

As to `NS(=O)(=O)c1cc2c(cc1C(F)(F)F)NC(Cc1ccccc1)NS2(=O)=O` (configuration not stated), the Potency entry in test [1], in [2], in test [4], in test [5], in [6] and in test [7] was “inactive” in each case. Moreover, the Potency entry in [8] was “inactive”. For the same compound, the compound was classed as inactive in test [3] and in [10].

With `CCCC(C)CO` (configuration not stated), the Potency result in [1], in test [2], in test [4], in test [5], in test [6] and in [7] was “inactive” each time. In test [8], the Potency result is “inactive”. The result in [3] and in [10] was inactive.

Regarding `Fc1ccccc1-c1ccccc1`, the Potency result in test [1], in test [2], in [4], in [5], in test [6] and in [8] was “inactive” each time. Further, the Potency result in test [9] was “inactive”. Also, the result in test [3] and in test [10] was inactive.

Turning to `NCC[C@H](O)C(=O)N[C@@H]1C[C@H](N)[C@@H](O[C@H]2O[C@H](CN)[C@@H](O)[C@H](O)[C@H]2O)[C@H](O)[C@H]1O[C@H]1O[C@H](CO)[C@@H](O)[C@H](N)[C@H]1O`, in test [1], the activity change was 0.203% [at 0.349 µM, stronger effect = higher value]. For the same compound, the activity change, negative = inhibition in test [2] was 22.5% [at 0.349 µM]. Besides, the activation in test [3] was 0.597% [at 0.348 µM]; in test [7], 0.148% [at 0.349 µM]; in test [9] it was 1.1% [at 0.349 µM]. Also, the activity, negative = inhibition in [4] is -5.02% [at 0.349 µM]. The values for the activity change, negative = cytotoxicity in test [5], in test [6] and in test [8] were 1.61% [at 0.35 µM], 1.09% [at 0.349 µM] and 1.11% [at 0.349 µM], respectively. In addition, the cAMP activity change in [10] was -0.997% [at 0.349 µM].

Turning to `CC(=O)OC(C)(C)C`, the Potency result in [1], in [2], in test [4], in test [5], in test [6] and in test [8] was “inactive” in each case. In test [9], the Potency result is “inactive”. Also, in [3], the compound was called inactive.

As to `CCCOCC(C)OCC(C)O` (configuration not stated), the Potency result in test [1], in test [2], in test [4], in test [5], in test [6] and in test [7] was “inactive” throughout. The Potency result in test [8] was “inactive”. In addition, the outcome in test [3] and in test [10] was inactive.

As to `Cc1ccccc1C(=O)O`, the Potency result in [1], in [2], in [4], in test [5], in test [6] and in [8] was “inactive” throughout. Further, the call in [3] was inactive.

Regarding `CNC(=O)c1c(I)c(NC(=O)CCCCC(=O)Nc2c(I)c(C(=O)O)c(I)c(C(=O)NC)c2I)c(I)c(C(=O)O)c1I`, the Potency entry in test [1], in test [2], in test [4], in [5], in [6] and in test [8] was “inactive” in each case. For the same compound, in [9], the Potency result is “inactive”. The result in [3] was inactive.

As for `CCCCOCC(C)OCC(C)O` (configuration not stated), the Potency entry in test [1], in test [2], in test [4], in [5], in test [6] and in [8] was “inactive” each time. Further, the Potency entry in test [9] is “inactive”. For the same compound, the result in test [3] was inactive.

In the case of `CCN(CC)S(=O)(=O)c1ccc(C(=O)O)cc1`, the Potency result in test [1], in [2], in test [4], in test [5], in [6] and in test [8] was “inactive” throughout. For the same compound, in test [9], the Potency entry was “inactive”. For the same compound, the outcome in test [3] and in [10] was inactive.

Consider `CCCCCOC(=O)Nc1nc(=O)n([C@@H]2O[C@H](C)[C@@H](O)[C@H]2O)cc1F`, for which the Potency result in test [1], in test [2], in [4], in test [5], in test [6] and in [8] was “inactive” in each case. The Potency entry in test [9] is “inactive”. The result in test [3] and in test [10] was inactive.

For the compound `CC1=CCC2C(C1)C2(C)C` (configuration not stated), the Potency result in test [1], in test [4], in test [5], in test [6], in [7] and in [8] was “inactive” throughout. Moreover, the Potency entry in [9] was “inactive”. Further, the Potency in test [2] is 17.2 µM (active). The outcome in test [3] and in test [10] was inactive.

Regarding `C=C[Si](OC)(OC)OC`, the Potency entry in [1], in [2], in test [4], in test [5], in test [6] and in [8] was “inactive” each time. Also, the Potency result in [9] is “inactive”. Besides, the compound was called inactive in [3].

As to `COc1ccc(NC(C)=O)cc1`, the Potency entry in test [1], in test [2], in [4], in [5], in test [6] and in test [7] was “inactive” each time. Also, the Potency entry in test [8] was “inactive”. Further, the outcome in test [3] and in [10] was inactive.

Regarding `CC1(C)SC(C)(C)SC(C)(C)S1`, the Potency entry in test [1], in [2], in test [4], in test [5], in test [6] and in test [7] was “inactive” each time. For the same compound, the Potency entry in test [8] and in test [9] was “inactive” each time. In addition, the outcome in [3] and in test [10] was inactive.

Consider `NC(N)=NS(=O)(=O)c1ccc(N)cc1`, for which the Potency entry in test [1], in test [2], in test [4], in test [5], in test [6] and in test [7] was “inactive” throughout. The Potency entry in [8] and in [9] was “inactive” in each case. Further, the result in test [3] and in [10] was inactive.

As to `NC(=O)Nc1nc2ccccc2[nH]1`, the Potency entry in test [1], in test [2], in [4], in [5], in [6] and in [8] was “inactive” each time. The Potency result in test [9] was “inactive”. In addition, the compound was called inactive in test [3].

Regarding `CCN(CC)C(=O)c1ccc(O)c(OC)c1`, the Potency entry in test [1], in test [2], in [4], in test [5], in test [6] and in test [8] was “inactive” in each case. The Potency entry in test [9] was “inactive”. The call in test [3] and in [10] was inactive.
